Results on one compound are retold here after the supplement of paper PMC4237247.

For this assay, the system named is HeLa. Briefly: percent cells in G2/M phase; higher = more G2/M arrest. The settings on record: 10 µM; 20 h; hit class: G2/M-phase inhibitor. The method, then: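 HTS of 79,827 drug-like compounds at 10 uM. HeLa cells in 384-well plates were treated for 20 h, fixed, stained with Vybrant DyeCycle Green and scanned on an Acumen eX3 cytometer to give per-well cell cycle profiles. Only G2/M hits (>=67% G2/M) are listed.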
As to `CN1Cc2c(ccc3c2OCO3)[C@@H]2[C@H]1c1cc3c(cc1C[C@@H]2O)OCO3` [Chelidonine monohydrate (+)], the “percent cells in G2/M phase” value was found to be 72%.
